Abeta rescue – restores growth of yeast expressing A-beta42 peptide. Potency, µM (series often up to 46.1 µM), most hits filed as activators. yeast expressing A-beta42, growth rescue, OD600, 48 h; response scale: 0% DMSO, 100% iron-clioquinol control. AID 1347071. hit rate 0.063% among 410,000; note: nearly all actives have a fitted effect of over 55% in size
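Growth rescue measured by 600 nm absorbance after 48 h yeast culture at 30 C with compound. Values normalized between DMSO and an equimolar ferric chloride plus clioquinol control.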
TDP43 rescue – inhibitors of TDP-43 toxicity in yeast | TDP-43 expressing yeast growth rescue, BacTiter-Glo, 24 h | Potency, µM (series often up to 46.1 µM), inactives show at the top dose growth rescue (activation), usual class: activators | hit rate 1.8% among 410,000 | AID 652104; note: % of control where 0% means no effect; nearly all actives have a fitted effect of over 50% in size
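Yeast cells expressing TDP-43 under galactose induction are exposed to compounds for 24 hr at 30 deg C. BacTiter-Glo luminescence measures growth, so protective compounds score as activators.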
FUS suppressor – suppressors of FUS proteinopathy in yeast; S. cerevisiae FUS-expressing, growth rescue, OD600, 24 h; Potency, µM (highest dose often 76.6 µM), most hits filed as activators; hit rate 0.24% among 390,000; AID 1347120;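 note: plate controls were DMSO vehicle for no effect and reference control for full effect; nearly all actives have a fitted effect of over 55% in size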
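Read-out: OD at 600 nm after 24hr at 30C, reporting rescue of FUS-induced yeast toxicity. Cells at OD 0.005 in galactose (2%) minimal medium; compounds tested in a dilution series; CP55940 titration from 92uM final as control.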
aSyn yeast inh – inhibitors of alpha-synuclein toxicity in yeast; Yeast expressing alpha-synuclein, growth rescue, BacTiter-Glo, 24 h; Potency, µM (highest dose often 46.1 µM), for the others: at the top dose growth rescue (activation), most hits filed as activators; hit rate 0.14% among 370,000; note: % of control where 0% means no effect; nearly all actives have a fitted effect of over 65% in size
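Galactose-induced alpha-syn yeast (OD600=0.02, raffinose-pregrown) + pinned cpd, 24 hr, 30 deg C; growth by BacTiter-Glo luminescence. Growth restoration scores as activation.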
Active calls of the source: *; i = inactive; u = inconclusive; x = no result given; [ ] = another dose, or the depositor's remark. Only some compounds are listed: those with a hit (about 2.1% of all), similar ones and a draw of the others. Calls come from the whole dose curve; as a rule, active = well fitted curve in the direction sought with a large enough effect; inconclusive = small, poorly fitted or top-dose-only effect, or another doubt; inactive = no such curve, though single readings can be large; an effect the other way counts as inactive or inconclusive. Potency is the fitted concentration of half-maximal effect.

SMILES | Abeta rescue | TDP43 rescue | FUS suppressor | aSyn yeast inh
Cc1cccc(NC(=O)CSc2cn(CC(=O)N3CCCCCC3)c3ccccc23)c1 | i | 3.4% | i | x
CC1CCCN(c2nc(-c3ccccc3O)nc3ccccc23)C1 (configuration not stated) | i | 20µM* | i | 0.3%
O=[N+]([O-])c1ccc(NCCNS(=O)(=O)c2ccccc2)c(C(F)(F)F)c1 | i | 27.5% | i | 0.1%
C=CCC12C=C(OC)C(=O)C(C1=O)C1c3ccccc3CC12 (configuration not stated) | x | x | i | x
C[C@@H]1CCN(C2CC2)S(=O)(=O)c2c(cccc2N2CC[C@H](N(C)C)C2)O1 | x | x | i | x
CCOC(=O)c1cc(C)n(CCc2ccccc2)c1C | i | 7.8% | i | -8.9%
COc1cccc(CNc2nc3cc(-c4ccc(C)cc4)sc3c(=O)n2C)c1OC | i | 25.1µM* | i | u
Cc1ccc(CCNC(=O)CCN2N=C(c3ccc(C)cc3)CCC2=O)cc1 | i | 25.0% | i | x
COc1ccccc1/C=C1\NC(=S)N(CC2CCCO2)C1=O (configuration not stated) | i | 14.1µM* | i | 0.6%
O=C(NC1CCCCCC1)C1CCC(CNS(=O)(=O)c2cccc3cccnc23)CC1 (configuration not stated) | x | x | x | 2.9%
CO[C@H]1C=CO[C@@]2(C)Oc3c(C)c(O)c4c(O)c(c(C=NN5CCN(C)CC5)c(O)c4c3C2=O)NC(=O)C(C)=CC=C[C@H](C)[C@H](O)[C@@H](C)[C@@H](O)[C@@H](C)[C@H](OC(C)=O)[C@@H]1C | i | -35.7% | 17.8µM* | -8.3%
Cc1c[nH]c2cccc(-c3c(Cl)cccc3Cl)c12 | x | x | i | x
OC(c1ccc(F)c(F)c1)c1nc(-c2ccoc2)cs1 (configuration not stated) | i | 4.1% | i | 3.7%
Cc1ccc(NC(=O)CSCc2cnn(-c3ccccc3)c2-n2cccc2)c(Cl)c1 | i | 15.3% | i | x
CCc1ccc(OC(C)C(=O)N2CCC(c3nc4ccccc4s3)CC2)cc1 (configuration not stated) | i | 15.8µM* | u | x
COc1ccc(NC(=O)N2c3ccccc3CC2C)cc1OC (configuration not stated) | i | 12.6µM* | i | x
COc1cccc(NC(=O)N2CCN(c3cccc(C)c3C)CC2)c1 | i | 12.6µM* | i | -0.2%
CCN(CC)CCCN1C(=O)C2=C(C1=O)C1N(C)c3ccccc3[C@@]13C[C@@H](CO)N(C(=O)CCC(=O)OC)C3=N2 (some centres not stated) | x | x | i | x
CCn1c(Cc2cccs2)nnc1SCC(=O)Nc1ccccc1-c1ccccc1 | x | x | i | x
COc1cc(C(=O)Nc2ccc(-c3nc4cc(C)c(C)cc4o3)cc2)cc(OC)c1OC | i | u | i | x
O=C(CSc1cccc[n+]1[O-])c1ccccc1Br | u | 35.5µM* | i | u
Nc1nc(SCc2ccccc2)sc1C(=O)N1CCCCC1 | i | 12.6µM* | i | 15.5%
CCCCCN(C(=O)CCC(=O)OC(C)C(=O)NCc1ccccc1)c1c(N)n(CCCC)c(=O)[nH]c1=O (configuration not stated) | i | -8.5% | i | -4.7%
Cc1cc2oc(=O)cc(-c3ccccc3)c2c(C)c1-c1ccc(O)cc1 | i | 14.1µM* | u | -54.4%
Clc1ccccc1Nc1ncnc2c1nc1n2CCCCC1 | i | 17.8µM* | i | x
SMILES | Abeta rescue | TDP43 rescue | FUS suppressor | aSyn yeast inh
CCOC(=O)n1c(=O)n(Cc2ccc(Cl)cc2Cl)c2ccccc21 | i[9.22 µM] | 22.4µM* | i | 18.7%
CC(=O)N[C@@H]1C[C@@H]2O[C@H](CO)CC[C@@H]2O[C@@H]1CCc1ccc(C#CC2(O)CCCC2)cc1 | x | x | i | x
Cc1c(NC(=O)C2CCCN(S(=O)(=O)c3cccc4ccccc34)C2)c(=O)n(-c2ccccc2)n1C (configuration not stated) | x | x | i | x
CCS(=O)(=O)CCSc1nc2ccccc2s1 | i | -9.4% | i | 7.0%
O=C(CN1CCSc2ccccc21)NCc1ccccc1F | i | 12.6µM* | i | 9.9%
Cc1cccc(NC(=O)C2(C)Cc3ccccc3C(=O)O2)c1 (configuration not stated) | i | 22.0% | i | u
CN(Cc1ccc(F)cc1)C(=O)CN1C(=O)C2(OCCCO2)c2ccccc21 | x | x | i | x
CC1CCN(S(=O)(=O)c2ccc(C(=O)OC(C)C(=O)N(C)C3CCCCC3)cc2)CC1 (configuration not stated) | i | -19.2% | i | -6.2%
O=C(c1ccccc1)N(C(=O)c1ccccc1)c1ccccc1 | i | 4.47µM* | i | -10.0%
COCCNC(=O)[C@@H]1CSC2c3ccc(OC)c(OC)c3C(=O)N21 (some centres not stated) | i | 2.82µM* | i | -4.2%
CCOc1ccc(-c2cn(-c3ccc(OC)cc3)c(SCC(=O)Nc3ccccc3Cl)n2)cc1 | i | 9.3%[9.22 µM] | i | x
